Assay [1] deals with T1, Hexokinase-4 (Homo sapiens) + Glucokinase regulatory protein (Homo sapiens) (UniProt P35557+Q14397). The experiment in a line: qHTS assay for inhibitors of recombinant human GCK-GKRP interaction: Diaphorase-coupled assay (AID 743205). An outline of the steps: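 A kinetic fluorescence read (Ex 525/Em 590 nm, every minute for 30 minutes) tracked resorufin from a G6PDH-diaphorase coupled GCK reaction. It contained 10 nM GST-GCK, 10 nM FLAG-GKRP, 5 mM glucose, 0.4 mM ATP in Hepes pH 7.6. Normalized to with/without-enzyme DMSO controls.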
For orientation: In qHTS, concentration-response curves come from the screen itself.

The target of assay [2] is T1, Hexokinase-4 (Homo sapiens) + Glucokinase regulatory protein (Homo sapiens). The experiment in a line: qHTS assay for inhibitors of recombinant human GCK-GKRP interaction: ADP-Glo assay (AID 743206).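 Also: plate controls were DMSO plus enzyme for no effect and no enzyme for full effect.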 The gist of the method:
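Pin-transferred compounds meet a 15 nM GST-GCK/15 nM FLAG-GKRP/2 uM S6P mix (dispense concentrations). ATP is then added to 0.4 mM final with 5 mM glucose, and the reaction runs 60 min at room temperature. ADP is quantified luminescently.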

Assay [3] has the same target. In words: qHTS assay for inhibitors of recombinant human GCK-GKRP interaction: HTRF assay (AID 743207).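 Also: 0% = DMSO with GCK present and -100% = DMSO wells lacking GCK.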 An outline of the steps:
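After 60 min equilibration at room temperature with anti-FLAG XL665 and anti-GST antibodies, FRET ratio (665/615 nm, excitation 320 nm) was read. Proteins: GST-GCK and FLAG-GKRP, each 5 nM, plus 2 uM S6P, pH 7.1 buffer; GCK-free wells define minimum signal.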

Assay [4] in a line: qHTS Assay for Identifying Gametocytocidal Compounds (AID 743244). Also: potency is read from the fitted curve at half-maximal effect.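 As to max response: % is scaled to controls: 0 for no effect and ±100 for the full control effect; actives lower the fluorescent signal which means gametocytes are killed.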 As to conditions: P. falciparum 3D7 stage III-V gametocytes, alamarBlue, 72 h; max response: stronger effect = lower value. The gist of the method:
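Compounds are pinned into medium, gametocytes (stage III–V, 3D7, 20,000 cells/well) added, and plates held 72 h at 37 °C in 5% CO2. AlamarBlue follows for 24 h before fluorescence reading.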

A short description of assay [5]: qHTS assay for measurement of the activity of small molecule inhibitors on Zika virus induced Caspase-3 activity in human iPSC derived neural progenitor cells (hNPCs) (AID 1224857). Also: % of control where 0% means no effect; nearly all actives have a fitted effect of over 65% in size. An outline of the steps:
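Pretreat hNPCs with compound 1 h; infect ZIKV 2 FFU/cell; 6 h 37 C, 5% CO2; Caspase-Glo 3/7, 30 min RT; luminescence; normalize to no-virus and virus-only wells.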

Assay [6] is described as follows: qHTS assay for measurement of the activity of small molecule inhibitors on Zika virus induced Caspase-3 activity in human astrocytoma cells (AID 1224859).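 Also: plate controls were ZIKV-infected untreated cells for no effect and uninfected cells for full effect.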 An outline of the steps: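 Human SNB-19 astrocytoma cells in RPMI 1640 with 10% FBS receive compound one hour ahead of Zika virus at 2 FFU/cell. After 6 h infection, caspase-3/7 activity is detected by Caspase-Glo luminescence.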

Assay [7] in a line: qHTS assay to identify small molecule inhibitors of chordoma cells - UCH-1 (AID 1259355). Also: nearly all actives have a fitted effect of over 55% in size. Also: potency is read from the fitted curve at half-maximal effect. An outline of the steps: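 A 48hr growth-inhibition format: each drug tested at 15 concentrations together with added auranofin, camptothecin, doxorubicin, rubitecan and topotecan, with cell viability quantified as CellTiter-Glo luminescence.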
A short description of assay [8]: qHTS assay to identify small molecule inhibitors of chordoma cells - UCH-2 (AID 1259356). Also: potency is read from the fitted curve at half-maximal effect.
The nature of assay [9]: qHTS assay for small molecule antagonists of the retinoid-related orphan receptor gamma (ROR-gamma) signaling pathway - cell viability counter screen (AID 720652; active = well fitted curve in the direction sought with a large enough effect in the repeat runs; an effect the other way counts as inactive or inconclusive;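 also: CHO reporter cells with doxycycline-induced ROR-gamma expression; compound exposure lasted 16 hr before ATP read; % is scaled to controls: 0 for no effect and ±100 for the full control effect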). An outline of the steps:
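Cytotoxicity counter screen: intracellular ATP (CellTiter-Glo luminescence) measured in the doxycycline-induced CHO RORE-luciferase reporter line after 16 hr compound exposure at 37 C, 5% CO2.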

Assay [10] in a line: qHTS assay for cell viability of HEK293 cells (AID 743288). Also: % is scaled to controls: 0 for no effect and ±100 for the full control effect; nearly all actives have a fitted effect of over 50% in size. As to conditions: ATP luminescence (CellTiter-Glo), 18 h; max response: stronger effect = lower value. The gist of the method:
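Readout is luciferase-coupled ATP content (CellTiter-Glo luminescence, 30 min room temperature) as a measure of metabolically competent cells. Parental HEK293 cells were plated 5 h or more before compound addition, then treated 18 h at 37 C.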

Assay [11] in a line: qHTS assay for cell viability of the p53RE-bla HCT-116 cell line (AID 743292). Also: % is scaled to controls: 0 for no effect and ±100 for the full control effect; nearly all actives have a fitted effect of over 55% in size. An outline of the steps: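 Viability of compound-treated p53RE-bla HCT-116 cells is taken from ATP-dependent luciferase luminescence. Treatment lasts 16 h at 37 C after a 5 h settling period; detection follows 30 min at room temperature.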
Assay [12] is described as follows: qHTS assay for small molecule agonists of the antioxidant response element (ARE) signaling pathway measured by Nrf2-dependant transcriptional activity (AID 720636; active = well fitted curve in the direction sought with a large enough effect in the repeat runs; an effect the other way counts as inactive or inconclusive; also: % of control where 0% means no effect). The gist of the method: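 Quantitative HTS format in HepG2 cells stably expressing an ARE-luciferase reporter; 16 hr compound treatment at 37 C, luciferase signal detected with ONE-Glo.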
Assay [13] in a line: qHTS assay for small molecule agonists of the antioxidant response element (ARE) signaling pathway measured by Nrf2-dependant transcriptional activity - cell viability counter screen (AID 720653; active = well fitted curve in the direction sought with a large enough effect in the repeat runs; an effect the other way counts as inactive or inconclusive; also: % is scaled to controls: 0 for no effect and ±100 for the full control effect). As to conditions: ARE-bla HepG2 viability, CellTiter-Glo ATP luminescence, 16 h; max response: stronger effect = lower value. An outline of the steps: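 ARE-bla HepG2 cells (2,000/well) rested 5 hrs at 37C/5% CO2, then exposed to compounds in DMSO for 16 hrs. Viability was read in the same wells as intracellular ATP by luminescence, 30 min at room temperature after reagent addition.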

The nature of assay [14]: qHTS profiling of the MIPE4 collection as inhibitors of Plasmodium falciparum (3D7) proliferation (AID 743344; call rule not given here;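 also: scaled between DMSO vehicle wells and 0.29 µM artemisinin as full inhibition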). The conditions noted are these: P. falciparum 3D7 in erythrocytes, SYBR Green DNA fluorescence, 72 h; at 28.5 µM (top of the series). An outline of the steps:
(§1)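 Parasite DNA was quantified by SYBR Green I fluorescence (ex 485, em 535 nm) after overnight lysis in saponin/Triton buffer at room temperature. Cultures at 0.3% parasitemia and 2.5% hematocrit were first exposed to compound for 72 h at 37 C; signals were normalised to artemisinin (0.29 uM) and vehicle wells.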

Assay [15] in a line: qHTS profiling of the MIPE4 collection as inhibitors of Plasmodium falciparum (DD2) proliferation (AID 743345; call rule not given here). The conditions noted are these: P. falciparum Dd2 in erythrocytes, SYBR Green DNA, 72 h; at 28.5 µM (top of the series). An outline of the steps:
as §1

Assay [16] in a line: qHTS profiling of the MIPE4 collection as inhibitors of Plasmodium falciparum (DD2) proliferation (Rep 2) (AID 743346; call rule not given here). The conditions noted are these: P. falciparum Dd2 in erythrocytes, SYBR Green DNA, 72 h; at 28.5 µM (top of the series). An outline of the steps:
as §1

Assay [17] is described as follows: qHTS profiling of the MIPE4 collection as inhibitors of Plasmodium falciparum (HB3) proliferation (AID 743347; call rule not given here;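 also: plate controls were DMSO vehicle wells for no effect and artemisinin wells for full effect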). As to conditions: P. falciparum HB3 in erythrocytes, SYBR Green DNA, 72 h; at 28.5 µM (top of the series). The gist of the method: as §1

Several values for one entry are separate records, joined by “and”; a condition that tells them apart may be missing. Equal entries are not always repeated. Results filed as inconclusive are left out. Activity calls are given as the source filed them. Unless noted, calls follow the shape of the dose curve; as a rule, active = well fitted curve in the direction sought with a large enough effect; inconclusive = small, poorly fitted or top-dose-only effect, or another doubt; inactive = no such curve, though single readings can be large; an effect the other way counts as inactive or inconclusive.

T1 sequence (P35557 whole entry, looked up): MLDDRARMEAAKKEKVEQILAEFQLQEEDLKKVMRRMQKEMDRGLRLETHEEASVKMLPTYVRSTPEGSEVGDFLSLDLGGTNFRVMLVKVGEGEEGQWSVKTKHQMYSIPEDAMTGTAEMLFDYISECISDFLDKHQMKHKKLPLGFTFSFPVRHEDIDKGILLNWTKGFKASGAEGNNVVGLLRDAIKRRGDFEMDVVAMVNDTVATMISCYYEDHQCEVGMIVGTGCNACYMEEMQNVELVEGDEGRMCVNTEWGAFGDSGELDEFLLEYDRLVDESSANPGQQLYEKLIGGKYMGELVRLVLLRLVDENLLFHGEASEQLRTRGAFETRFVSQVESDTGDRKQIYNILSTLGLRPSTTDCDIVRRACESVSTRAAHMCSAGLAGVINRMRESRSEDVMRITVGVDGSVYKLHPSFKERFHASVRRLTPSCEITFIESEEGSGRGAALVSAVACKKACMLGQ
T1 sequence (Q14397 whole entry, looked up): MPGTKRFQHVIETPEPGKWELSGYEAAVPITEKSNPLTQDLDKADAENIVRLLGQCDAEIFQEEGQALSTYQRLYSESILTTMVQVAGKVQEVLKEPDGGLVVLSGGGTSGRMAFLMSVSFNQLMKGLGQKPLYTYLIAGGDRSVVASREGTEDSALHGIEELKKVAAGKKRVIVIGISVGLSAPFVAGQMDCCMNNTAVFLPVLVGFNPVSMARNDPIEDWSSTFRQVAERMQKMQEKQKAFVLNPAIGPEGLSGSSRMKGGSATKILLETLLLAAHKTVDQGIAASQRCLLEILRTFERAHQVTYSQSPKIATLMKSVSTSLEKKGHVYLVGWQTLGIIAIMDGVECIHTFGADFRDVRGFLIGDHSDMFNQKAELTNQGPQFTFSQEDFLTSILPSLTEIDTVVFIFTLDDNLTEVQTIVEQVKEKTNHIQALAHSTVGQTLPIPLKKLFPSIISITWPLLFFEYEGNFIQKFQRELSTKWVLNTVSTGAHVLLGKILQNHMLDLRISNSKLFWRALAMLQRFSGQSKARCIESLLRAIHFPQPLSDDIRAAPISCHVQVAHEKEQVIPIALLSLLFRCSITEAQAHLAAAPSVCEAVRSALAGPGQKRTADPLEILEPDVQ

For `C[C@]12CCC(=O)C=C1CC[C@@H]1[C@@H]2CC[C@@]2(C)[C@H]1CC[C@]2(O)C(=O)CO`, the result in assay [1], in [2], in assay [5] and in assay [6] was inactive. Also, the Potency result in [3], in [7] and in [8] was “inactive” in each case. The max response in assay [4] is -4.53% (inactive) and -8.22% (inactive).

On to `COC(=O)[C@@H](N)Cc1ccc(O)c(O)c1`, for which the result in assay [1], in [2], in assay [5] and in assay [6] was inactive. Also, in assay [4], the max response was 43.3% (inactive). Moreover, the Potency entry in assay [7] and in assay [8] was “inactive” in each case.

Regarding `CNCCCN1c2ccccc2CCc2ccccc21`, the outcome in assay [6] was inactive. The Potency result in [7] and in [8] was “inactive” throughout.

Take `O=C(CCNNC(=O)c1ccncc1)NCc1ccccc1`: the result in [1], in assay [2], in [5] and in assay [6] was inactive. In addition, in assay [4], the max response was -0.149% (inactive) and 4.87% (inactive). Further, the Potency entry in assay [7] and in assay [8] was “inactive” throughout.

With `NC(=Nc1ccccc1)Nc1ccccc1`, the result in assay [9], in assay [11], in assay [5] and in assay [6] was inactive. For the same compound, the max response in assay [4] was 5.26% (inactive) and -9.95% (inactive); in assay [10] it was -13.7% (inactive) and -2.76% (inactive). For the same compound, in assay [8], the Potency result is “inactive”.

Consider `CCN(CC)CCCN(c1ccccc1)C1Cc2ccccc2C1`, for which the outcome in assay [1], in assay [2] and in [6] was inactive. The Potency entry in [3] is “inactive”. Moreover, the figures for the Potency in [7] and in [8] were 31.6 µM (active) and 23.1 µM (active), respectively.

With `Cc1cc(C)c(/C=C2\C(=O)Nc3ccccc32)[nH]1`, the result in [1], in [2], in assay [5] and in assay [6] was inactive. The max response in assay [4] is -7.62% (inactive) and 20.5% (inactive). Besides, the Potency entry in [7] and in assay [8] was “inactive” throughout.

Take `COCCCC/C(=N\OCCN)c1ccc(C(F)(F)F)cc1`: the result in assay [1], in [2], in assay [5] and in [6] was inactive. Moreover, in assay [4], the max response was 20.1% (inactive). In addition, the Potency entry in [7] was “inactive”.

Turning to `C[N+](C)(C)CCOC(=O)CCC(=O)OCC[N+](C)(C)C`, the result in assay [1], in assay [2], in [5] and in assay [6] was inactive. In assay [4], the max response was 0.123% (inactive) and 29.2% (inactive). The Potency result in [7] and in assay [8] was “inactive” each time.

Take `CCc1c(C)[nH]c2c1C(=O)C(CN1CCOCC1)CC2` (centres undefined): the result in assay [1], in [2], in assay [5] and in assay [6] was inactive. Moreover, the Potency entry in assay [3] and in assay [8] was “inactive” throughout. Moreover, the max response in [4] was 2.02% (inactive) and 26.2% (inactive).

With `NC(=O)N1c2ccccc2C=Cc2ccccc21`, the result in assay [12], in assay [9], in assay [1], in assay [2], in assay [11] and in assay [5] was inactive. Further, the call in assay [6] was inactive. Further, the max response is -1.67% (inactive) and -8.32% (inactive) in assay [13]; -9.6% (inactive) and 15.5% (inactive) in [4]; -11.6% (inactive) and -13.8% (inactive) in assay [10]. The Potency result in assay [3] and in assay [8] was “inactive” throughout.

For `O=C1NCN(c2ccccc2)C12CCN(CCCC(c1ccc(F)cc1)c1ccc(F)cc1)CC2`, the result in assay [1], in assay [2], in assay [5] and in assay [6] was inactive. For the same compound, in [3], the Potency entry is “inactive”. Besides, the Potency in assay [4] is 10 µM (active); in assay [7] it was 31.6 µM (active); in assay [8] it was 25.9 µM (active). In [14], the parasite growth, % of DMSO control was found to be 5.05%. The same compound came in with a parasite growth remaining, % of DMSO control (lower = more inhibition) in [15] of 9.4%. Also, the parasite growth, % of control (lower = inhibition) in assay [16] worked out at 11.8%. Besides, the growth, % of control in assay [17] is 4.02%.

(Values after PubChem BioAssay (NCATS).)
